# Laboratory results: article PMC7819943, “Rice protein-binding microarrays: a tool to detect cis-acting elements near promoter regions in rice”
# Whole data set: some 68,000 sequences, median “fluorescence intensity (a.u.)” near 9,100, cut for the highest 2% near 16,000. For the sample, the highest values were picked, then their nearest neighbours and some sequences at random.
# Biological target: OsWRKY34 (Oryza sativa, UniProt Q0JBA9 1-250)
# Assay: protein-binding microarray (RPBM); PBS, 2% BSA, 51.3 ng/ul salmon testes DNA, 50 uM zinc acetate, 200 nM TF, 25 C, 1 h; high values mean tight binding
# Conditions: protein: recombinant; tags: N-terminal polyhistidine and DsRed monomer fusion (pET32a); label: CyDye5-dUTP incorporated in the synthesized complementary strand; 3' TTTTT single-stranded linker to array surface; dsDNA, one strand shown
# Outline: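 Per-feature fluorescence intensity (arbitrary units), read on an Axon 4000B scanner, is the binding signal. Transcription factors carrying an N-terminal polyhistidine tag and DsRed fusion were expressed in E. coli BL21-CodonPlus and purified on Ni–NTA. A custom Agilent array, made double-stranded by primer extension with Cy5-dUTP and blocked with 2% BSA, was incubated with 200 nM protein in PBS, 2% BSA, salmon testes DNA and 50 µM zinc acetate at 25 °C for 1 h and then washed.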
# Chain of OsWRKY34 (Q0JBA9 entry or part of it): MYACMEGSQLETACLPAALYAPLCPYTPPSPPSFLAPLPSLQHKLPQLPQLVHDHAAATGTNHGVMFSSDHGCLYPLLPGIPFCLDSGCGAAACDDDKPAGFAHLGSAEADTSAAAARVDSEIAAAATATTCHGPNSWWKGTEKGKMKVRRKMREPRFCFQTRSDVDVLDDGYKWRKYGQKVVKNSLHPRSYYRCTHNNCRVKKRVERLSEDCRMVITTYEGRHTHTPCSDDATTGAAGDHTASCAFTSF
row,Sequence,binding signal
1,TCTGCTTCACTGTATTTTTGTCCAACAATTCCATGACATGCGGAGTCACCTAGTGCAG,8550 fluorescence intensity (a.u.)
2,TGTTGACTTTTTTTATTAACGTTTAGCATTTATCTTATTTCGGAGTCACCTAGTGCAG,18000 fluorescence intensity (a.u.)
3,TGCAATTCGTACTTTTTCCTACAATTAAACAGCTACATGTCGGAGTCACCTAGTGCAG,9500 fluorescence intensity (a.u.)
4,GTTGCTTTTGCTGGAGTAGTACTTCTATTTATCTTCAAACCGGAGTCACCTAGTGCAG,9100 fluorescence intensity (a.u.)
5,GAGTGCCATTGAATCCTTCTGTTGCGTTGACCACCAAATGCGGAGTCACCTAGTGCAG,16500 fluorescence intensity (a.u.)
6,TGACCACCATTGCTGCTTCTGCTTCTTCTTGTATGTATACCGGAGTCACCTAGTGCAG,17200 fluorescence intensity (a.u.)
7,TTGACCTTTTCTTTGTTGAACGTTGACCGTTCCGTCTTATCGGAGTCACCTAGTGCAG,14300 fluorescence intensity (a.u.)
8,CCCTTTTTTATACCGTGGCATATCTCTCTGCATTTAATCTCGGAGTCACCTAGTGCAG,13700 fluorescence intensity (a.u.)
9,CCATCGGTACCATCTGTTTCGTCTACTTCCTTTGTAATCTCGGAGTCACCTAGTGCAG,9150 fluorescence intensity (a.u.)
10,AATCTTCTAACCACCGTACGTTCTCCTCGCACTATAAATACGGAGTCACCTAGTGCAG,11500 fluorescence intensity (a.u.)
11,CTTCTCTTACCTCGGTGGGTGCTTAATGTGCTGGTTTGAACGGAGTCACCTAGTGCAG,8740 fluorescence intensity (a.u.)
12,GCAATTGTTCAATATTTTTTTGTGTGTATGTGTTTTTTTTCGGAGTCACCTAGTGCAG,18200 fluorescence intensity (a.u.)
13,CTCGTACTAGGGTGTCATGCTGTTGGTTCCGGTGAATCTTCGGAGTCACCTAGTGCAG,8270 fluorescence intensity (a.u.)
14,GGTCCGGCGGAAGTAGGGGCGGAAGTGCGGGCGGGAGATGCGGAGTCACCTAGTGCAG,9700 fluorescence intensity (a.u.)
15,TTTTATAATATGTTATTGTAGCAGTTTTTGTGAGCTATTACGGAGTCACCTAGTGCAG,8100 fluorescence intensity (a.u.)
16,TAGATGACGTCGTTGACTTTTTCTCACATGTTTGACCATTCGGAGTCACCTAGTGCAG,28800 fluorescence intensity (a.u.)
17,AAACATGTTTAAAAAAGTCAACGGCGTCAAACATTTAGGGCGGAGTCACCTAGTGCAG,13800 fluorescence intensity (a.u.)
18,GGCTGTTGTTTTTCCTTGTTATTCTTTCAGTAAGATATTTCGGAGTCACCTAGTGCAG,12800 fluorescence intensity (a.u.)
19,CATTGTGCGCTCTGGAGAGGCTCCAAACCACCATTGTTCGCGGAGTCACCTAGTGCAG,8090 fluorescence intensity (a.u.)
20,TTCAAAATGTTTGACACCATTGACTTTTTAGCATATGTTTCGGAGTCACCTAGTGCAG,10000 fluorescence intensity (a.u.)
21,TCACCACCACCATCACAACCCAATCCCAATCCAAACCACCCGGAGTCACCTAGTGCAG,8530 fluorescence intensity (a.u.)
22,CGTTTGACCGTTCGTCTTATTTGAAAATTTTTTATGCTTACGGAGTCACCTAGTGCAG,10100 fluorescence intensity (a.u.)
23,GCATCACTATTCACTCCATGTTCTCTCTTCCTACTCTCCACGGAGTCACCTAGTGCAG,8250 fluorescence intensity (a.u.)

row,Sequence,binding signal
1,ATGTATTGGTGTTATGCCTTCTGTTTATTTTATTTGCTCCCGGAGTCACCTAGTGCAG,8730 fluorescence intensity (a.u.)
2,TCGATTCCGGCGTGCGAATTCCTCCACCTCGCCGCCGCCGCGGAGTCACCTAGTGCAG,8810 fluorescence intensity (a.u.)
3,GTGCTACTCCATATACGTATGGCTGGTTTGGTTGGTTGAGCGGAGTCACCTAGTGCAG,21400 fluorescence intensity (a.u.)
4,AGGATTTTTTTTTTGTCAACGTATTTCTATTACCTGCTGTCGGAGTCACCTAGTGCAG,9630 fluorescence intensity (a.u.)
5,ATCCTGATCAGATTCTGAACTCCTTTTCTCTCTGCGCCCACGGAGTCACCTAGTGCAG,8480 fluorescence intensity (a.u.)
6,CGGCGGCGGCGGCGGCGGCGGCGGAGGTGGTGTGGGTGGGCGGAGTCACCTAGTGCAG,8220 fluorescence intensity (a.u.)
7,GGTGGGGTTGGCAGCTTTCGTGCTTGGTCAACCGGGCATGCGGAGTCACCTAGTGCAG,8520 fluorescence intensity (a.u.)
8,CGGAGGCATGGGGAGGCTGCTGCGGCGCCAATTGTGGCCACGGAGTCACCTAGTGCAG,8860 fluorescence intensity (a.u.)
9,ACGCCTACAATGGTACTGTGTTTTTTTTATGATAGCGGTGCGGAGTCACCTAGTGCAG,8060 fluorescence intensity (a.u.)
10,GGATTGGTTTTGAGATTGTTCTGTCAGATGGGGATTGTTTCGGAGTCACCTAGTGCAG,12700 fluorescence intensity (a.u.)
11,GGGCGGTTCTTCTTCTTCGTCTTCGTCTTGGCGCCGGTCGCGGAGTCACCTAGTGCAG,17200 fluorescence intensity (a.u.)
12,ATCTTTGACGTCGTTGACTTTTAAAAAAATGTTTGACCGTCGGAGTCACCTAGTGCAG,22300 fluorescence intensity (a.u.)
13,GGCCTCTCAACTGACCCGTCTGCGAAATATGTTTATTTTCCGGAGTCACCTAGTGCAG,8060 fluorescence intensity (a.u.)
14,CACGAAGCCAGTCTAACCGCCATGTGTGGGCTTGTTTGACCGGAGTCACCTAGTGCAG,8700 fluorescence intensity (a.u.)
15,AATTATTTTCATTTGCTAAGTTACTATTTCGCATTTTTTTCGGAGTCACCTAGTGCAG,8650 fluorescence intensity (a.u.)
16,GAGGGTGGGTGCTTGCTGGCCAGACATTAAAACAATGTGTCGGAGTCACCTAGTGCAG,9670 fluorescence intensity (a.u.)
17,TCCCCATGCCATGCAAAATAAATATCCATATTACCGTTTCCGGAGTCACCTAGTGCAG,8320 fluorescence intensity (a.u.)
18,CCACACCACAGTCGCCTCTCTCCTCTTTCACCGAGAAGCGCGGAGTCACCTAGTGCAG,8150 fluorescence intensity (a.u.)
19,AATATTTTTTTTTACTGTTTTCACTTTGACCATTAATATTCGGAGTCACCTAGTGCAG,9790 fluorescence intensity (a.u.)
20,ATTCTGATTGGGTGTGGTTGGTTTGATTTTCTGTTAAGCACGGAGTCACCTAGTGCAG,11700 fluorescence intensity (a.u.)
21,TGGGGATGCGGGGTGGCGCGGGAGGAGGGAGAGGACGGAGCGGAGTCACCTAGTGCAG,8670 fluorescence intensity (a.u.)
22,CCCGCACCGCAACACGCACACCCACGCGCACGCACAAACCCGGAGTCACCTAGTGCAG,8060 fluorescence intensity (a.u.)
